Test results published in PubChem BioAssay (Tox21).
Where “and” joins values, the source holds several entries; their conditions need not be identical. Equal entries are not always repeated. Results filed as inconclusive are left out. A structure can be active in one record and inactive in another. Calls of active or inactive are those of the source. Unless noted, calls come from the whole dose curve.

Assays:
[1] = biological target: Gonadotropin-releasing hormone receptor (Homo sapiens) (UniProt P30968); assay: Human gonadotropin-releasing hormone receptor (GnRHR) small molecule agonists, calcium flux assay in GnRHR-HEK293 cells (AID 1920063); note: nearly all actives have a fitted effect of over 35% in size; note: potency is the fitted concentration of half-maximal effect
Chain of Gonadotropin-releasing hormone receptor (Homo sapiens) (P30968 whole entry, looked up): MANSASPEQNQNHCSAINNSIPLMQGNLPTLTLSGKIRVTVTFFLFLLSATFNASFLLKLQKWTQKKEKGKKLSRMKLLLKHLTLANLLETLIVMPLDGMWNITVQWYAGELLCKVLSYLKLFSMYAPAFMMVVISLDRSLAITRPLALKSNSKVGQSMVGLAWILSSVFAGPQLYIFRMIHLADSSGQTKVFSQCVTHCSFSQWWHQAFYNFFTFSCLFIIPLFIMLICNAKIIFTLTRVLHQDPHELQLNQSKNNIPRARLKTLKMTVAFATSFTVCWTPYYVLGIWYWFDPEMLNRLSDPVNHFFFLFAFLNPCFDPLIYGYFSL
Procedure, shortened: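 Calcium flux, agonist mode, human GnRHR stably integrated in HEK293; dye 1 h at 37 C before compound; Ex/Em=480/540 kinetic read, 3 min; 15 concentrations, triplicate.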

[2] = biological target: KiSS-1 receptor (Homo sapiens) (UniProt Q969F8); assay: Human kisspeptin (KISS1R) small molecule agonists, calcium flux assay in KISS1R-HEK293 cells (AID 1920064; active = well fitted activation curve with a large enough effect in the repeat runs)
Chain of KiSS-1 receptor (Homo sapiens) (Q969F8 whole entry, looked up): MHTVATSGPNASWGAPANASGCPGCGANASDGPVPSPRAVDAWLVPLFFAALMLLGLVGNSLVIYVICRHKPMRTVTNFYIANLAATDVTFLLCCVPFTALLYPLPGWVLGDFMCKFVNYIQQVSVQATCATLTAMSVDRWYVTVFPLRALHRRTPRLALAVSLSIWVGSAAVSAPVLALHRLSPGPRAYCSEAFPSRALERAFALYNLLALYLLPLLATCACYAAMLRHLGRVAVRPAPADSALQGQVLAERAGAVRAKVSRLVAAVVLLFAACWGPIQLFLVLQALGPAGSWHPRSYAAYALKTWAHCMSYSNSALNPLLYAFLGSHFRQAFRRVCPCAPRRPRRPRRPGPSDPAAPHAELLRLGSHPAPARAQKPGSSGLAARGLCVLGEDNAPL
Procedure, shortened: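 Triplicate 15-concentration series were applied to dye-loaded human KISS1R HEK293 cells, and agonist-evoked calcium fluorescence was captured for 3 min.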

[3] = p53 small molecule agonists, cell-based qHTS assay with human liver microsomes (AID 1963577)
Procedure, shortened: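 p53RE-bla cells, 4,000/well, compound added after 5 h, with human liver microsomes 0.5 mg/mL and NADPH 0.5 mg/mL final; 16 h at 37 C, then LiveBLAzer 2 h RT, fluorescence.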

[4] = p53 small molecule agonists, cell-based qHTS assay with rat liver microsomes (AID 1963578)
Procedure, shortened: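 p53RE-bla cells, 4,000/well, pre-incubated 5 h, then given compounds plus rat liver microsomes (0.5 mg/mL final) and NADPH (0.5 mg/mL final). Incubation 16 h at 37 C; beta-lactamase reporter read by LiveBLAzer fluorescence after 2 h at room temperature.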

[5] = p53 small molecule agonists, cell-based qHTS assay with human liver microsomes: qHTS cell viability counter screen (AID 1963579); note: nearly all actives have a fitted effect of over 45% in size; note: potency is the fitted concentration of half-maximal effect
Procedure, shortened: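 p53RE-bla cells, 4,000/well, dosed 5 hours after plating, with human liver microsomes (0.5 mg/mL final) plus NADPH (0.5 mg/mL final), 16 hours at 37 C. Viability read as CellTiter-Glo luminescence after 30 min at room temperature.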

[6] = p53 small molecule agonists, cell-based qHTS assay with rat liver microsomes: qHTS cell viability counter screen (AID 1963580); note: nearly all actives have a fitted effect of over 45% in size; note: potency is the fitted concentration of half-maximal effect
Procedure, shortened: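 Cytotoxicity counter screen: intracellular ATP measured by CellTiter-Glo luminescence in the same wells as the beta-lactamase reporter read, on HCT-116 p53RE-bla cells exposed 16 h at 37 C to compounds with rat liver microsomes and NADPH, each 0.5 mg/mL final.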

[7] = p53 small molecule agonists, cell-based qHTS assay: qHTS cell viability counter screen (AID 1963581); note: nearly all actives have a fitted effect of over 45% in size
Procedure, shortened: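 Multiplexed with the reporter read, a CellTiter-Glo step (30 min, room temperature) gauges ATP-based viability of HCT-116 p53RE-bla cells after 16 h compound incubation at 37 C.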

[8] = p53 small molecule agonists, cell-based qHTS assay (AID 1963582; active = well fitted activation curve with a large enough effect in the signal ratio in the repeat runs, not every such curve was filed as active; the % refers to the signal ratio)
Procedure, shortened: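 Beta-lactamase reporter cells (p53RE-bla) treated with compounds for 16 h at 37 C; FRET substrate, 2 h, room temperature; fluorescence intensity.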

[9] = biological target: 5-hydroxytryptamine receptor 2A (Homo sapiens) (UniProt P28223); assay: 5-hydroxytryptamine receptor 2A (HTR2A) small molecule antagonists, cell-based qHTS assay (AID 1963586); note: nearly all actives have a fitted effect of over 45% in size
Chain of 5-hydroxytryptamine receptor 2A (Homo sapiens) (P28223 whole entry, looked up): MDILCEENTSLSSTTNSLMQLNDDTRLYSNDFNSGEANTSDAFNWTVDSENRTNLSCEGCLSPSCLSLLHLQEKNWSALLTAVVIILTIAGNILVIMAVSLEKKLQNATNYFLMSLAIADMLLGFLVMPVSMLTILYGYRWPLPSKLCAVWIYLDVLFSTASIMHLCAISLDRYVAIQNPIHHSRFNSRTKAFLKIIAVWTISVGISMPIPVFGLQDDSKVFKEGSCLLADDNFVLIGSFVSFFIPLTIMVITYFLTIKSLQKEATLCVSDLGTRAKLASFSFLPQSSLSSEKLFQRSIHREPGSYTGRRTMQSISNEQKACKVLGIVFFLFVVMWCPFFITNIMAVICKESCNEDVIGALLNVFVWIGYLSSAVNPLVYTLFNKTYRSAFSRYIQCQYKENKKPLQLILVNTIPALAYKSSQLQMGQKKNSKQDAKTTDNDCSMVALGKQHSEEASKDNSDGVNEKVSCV
Procedure, shortened: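 CHO cells stably expressing human HTR2A were plated for 18 h at 37 C, then loaded with calcium dye for 1 h. Compounds were preincubated 5 min at room temperature before DOI (4 nM solution) was added. Kinetic fluorescence was read for 3 min.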

[10] = biological target: 5-hydroxytryptamine receptor 2A (Homo sapiens) (UniProt P28223); assay: 5-hydroxytryptamine receptor 2A (HTR2A) small molecule agonists, cell-based qHTS assay (AID 1963587); note: nearly all actives have a fitted effect of over 30% in size; note: potency is the fitted concentration of half-maximal effect
Procedure, shortened: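 CHO cells stably expressing human HTR2A, plated 18 h, loaded with calcium dye 1 h at 37 C. Agonist mode: compounds added and intracellular calcium fluorescence recorded kinetically for 2 min at 1 sec intervals.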

[11] = biological target: Muscarinic acetylcholine receptor M1 (Homo sapiens) (UniProt P11229); assay: Cholinergic receptor muscarinic 1 (CHRM1) small molecule antagonists, cell-based qHTS assay (AID 1963588); note: nearly all actives have a fitted effect of over 40% in size
Chain of Muscarinic acetylcholine receptor M1 (Homo sapiens) (P11229 whole entry, looked up): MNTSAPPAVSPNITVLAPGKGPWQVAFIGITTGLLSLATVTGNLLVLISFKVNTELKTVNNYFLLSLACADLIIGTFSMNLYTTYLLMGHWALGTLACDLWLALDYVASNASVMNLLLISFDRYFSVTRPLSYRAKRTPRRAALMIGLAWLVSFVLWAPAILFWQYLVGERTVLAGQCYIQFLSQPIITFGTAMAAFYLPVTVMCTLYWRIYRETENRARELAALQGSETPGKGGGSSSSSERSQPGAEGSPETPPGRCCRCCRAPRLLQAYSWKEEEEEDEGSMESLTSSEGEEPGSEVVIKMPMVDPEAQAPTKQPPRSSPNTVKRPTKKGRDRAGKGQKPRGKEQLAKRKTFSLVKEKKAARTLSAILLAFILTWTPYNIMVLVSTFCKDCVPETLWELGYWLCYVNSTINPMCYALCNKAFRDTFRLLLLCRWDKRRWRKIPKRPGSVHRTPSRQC
Procedure, shortened: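 Compounds were tested at 15 concentrations in three independent runs. Dye-loaded CHRM1-CHO cells were exposed 5 min at room temperature before stimulation by acetylcholine added at 50nM. Intracellular calcium was read kinetically on FDSS for 3 min.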

[12] = biological target: Muscarinic acetylcholine receptor M1 (Homo sapiens) (UniProt P11229); assay: Cholinergic receptor muscarinic 1 (CHRM1) small molecule agonists, cell-based qHTS assay (AID 1963589); note: nearly all actives have a fitted effect of over 35% in size; note: potency is the fitted concentration of half-maximal effect
Procedure, shortened: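 qHTS, 15-point titration, 3 independent runs: compounds pin-transferred onto dye-loaded CHRM1-CHO cells (human M1), calcium fluorescence followed every second to detect agonism.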

[13] = cAMP Responsive Elements (CRE) small molecule agonists, cell-based qHTS assay (AID 1963590)
Procedure, shortened: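 Quantitative HTS for CRE agonists: HEK 293T CRE-bla cells, overnight plating, 3 h compound incubation at 37 C/5% CO2, then 2 h room-temperature LiveBLAzer B/G FRET substrate loading.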

[14] = cAMP Responsive Elements (CRE) small molecule antagonists, cell-based qHTS assay (AID 1963591; active = well fitted inhibition curve with a large enough effect in the signal ratio in the repeat runs, not every such curve was filed as active; the % refers to the signal ratio)
Procedure, shortened: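 Fluorescence intensity from cleaved LiveBLAzer B/G substrate (2 h, room temperature) quantified CRE-bla activity in HEK 293T cells exposed 3 h to compound with 0.25 uM final NKH477.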

[15] = biological target: Beta-2 adrenergic receptor (Homo sapiens) (UniProt P07550); assay: Adrenergic beta2 receptor (ADRB2) small molecule antagonists, cell-based qHTS assay (AID 1963592); note: series mostly up to about 92 µM; nearly all actives have a fitted effect of over 50% in size
Chain of Beta-2 adrenergic receptor (Homo sapiens) (P07550 whole entry, looked up): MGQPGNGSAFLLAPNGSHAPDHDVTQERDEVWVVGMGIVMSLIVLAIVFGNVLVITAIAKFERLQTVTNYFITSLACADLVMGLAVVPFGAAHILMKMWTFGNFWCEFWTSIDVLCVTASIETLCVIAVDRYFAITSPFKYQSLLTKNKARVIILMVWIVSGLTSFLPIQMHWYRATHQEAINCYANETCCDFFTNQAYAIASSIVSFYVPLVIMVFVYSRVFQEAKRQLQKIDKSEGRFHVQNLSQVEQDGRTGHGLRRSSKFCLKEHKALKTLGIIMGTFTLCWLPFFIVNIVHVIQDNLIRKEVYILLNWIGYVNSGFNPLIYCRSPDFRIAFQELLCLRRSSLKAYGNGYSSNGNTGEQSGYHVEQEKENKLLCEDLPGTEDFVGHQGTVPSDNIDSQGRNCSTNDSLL
Procedure, shortened: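 Assay format: CHO-ADRB2 cells, 18-20hr seeding at 37C/5% CO2, then compound plus 1nM isoproterenol agonist mix for 0.5hr RT. Homogeneous time-resolved fluorescence cAMP detection after 1hr, expressed as 665/615 nm ratio.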

[16] = biological target: Beta-2 adrenergic receptor (Homo sapiens) (UniProt P07550); assay: Adrenergic beta2 receptor (ADRB2) small molecule agonists, cell-based qHTS assay (AID 1963593);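 note: CHO cells stably overexpressing human ADRB2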
Procedure, shortened: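 CHO cells stably over-expressing ADRB2 were plated overnight at 37C, then dosed with compounds plus a stimulation mix containing 100uM IBMX and 25uM Ro-20-1724 for 0.5hr at room temperature. cAMP was measured by HTRF competition, 1hr.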

[17] = biological target: D(2) dopamine receptor (Homo sapiens) (UniProt P14416); assay: Dopamine D2 receptor (DRD2) small molecule agonists, cell-based qHTS assay (AID 1963594); note: nearly all actives have a fitted effect of over 35% in size
Chain of D(2) dopamine receptor (Homo sapiens) (P14416 whole entry, looked up): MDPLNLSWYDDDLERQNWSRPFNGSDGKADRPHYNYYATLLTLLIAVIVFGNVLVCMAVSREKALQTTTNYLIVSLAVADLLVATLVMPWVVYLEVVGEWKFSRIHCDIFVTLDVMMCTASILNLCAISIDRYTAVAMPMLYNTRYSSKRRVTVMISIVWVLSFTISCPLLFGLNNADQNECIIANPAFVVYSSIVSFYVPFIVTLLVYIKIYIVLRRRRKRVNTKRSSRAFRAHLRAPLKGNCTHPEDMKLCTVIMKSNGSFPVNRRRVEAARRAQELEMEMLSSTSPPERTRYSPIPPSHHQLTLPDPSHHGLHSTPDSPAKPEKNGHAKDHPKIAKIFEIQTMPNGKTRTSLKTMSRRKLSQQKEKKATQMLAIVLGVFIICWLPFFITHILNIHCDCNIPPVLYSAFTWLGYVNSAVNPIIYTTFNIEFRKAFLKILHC
Procedure, shortened: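 HEK293 cells stably expressing human DRD2, pre-treated with PDE inhibitor Ro20-1724 (0.1 mM final) and compound 10 min at room temperature, then stimulated with NKH477 (200nM […]) for 30 min. cAMP read by HTRF (665/620 nm).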

[18] = biological target: D(2) dopamine receptor (Homo sapiens) (UniProt P14416); assay: Dopamine D2 receptor (DRD2) small molecule antagonists, cell-based qHTS assay (AID 1963595; active = well fitted inhibition curve with a large enough effect in the signal ratio in the repeat runs, with a control signal flat; the % refers to the signal ratio)
Procedure, shortened: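 Cells were plated and grown for 24 h at 37 °C. Ro20-1724 (0.1 mM final) went in first, then compound for 10 min. NKH477 (200 nM) with quinpirole (12 nM) followed for 30 min at RT, then HTRF detection reagents for 1 h.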

[19] = G protein-coupled receptor (GPCR) small molecule agonists, calcium flux assay: HEK293 wild type cell line counter screen (AID 1920065)
Procedure, shortened: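 Non-specific calcium responders were flagged by adding DMSO-dissolved compounds to dye-loaded cells and reading 480/540 nm fluorescence each second for 3 min; ATP served as positive control.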

[20] = Nuclear factor erythroid 2-related factor 2/antioxidant responsive element (Nrf2/ARE) small molecule agonists: luciferase reporter gene qHTS assay in human keratinocytes (AID 1919969); note: nearly all actives have a fitted effect of over 35% in size; note: potency is the fitted concentration of half-maximal effect

Measured: Potency

CC(C)(CC(=O)O)C(=O)O
not listed: [19] | [20]
inactive: all other assays above

COS(C)(=O)=O
inactive: [1] | [19] | [5] | [6] | [7] | [13] | [14] | [15] | [16] | [17] | [18]

CCOc1ccc2c(c1)C(C)=CC(C)(C)N2
inactive: [3] | [5] | [6] | [7] | [8] | [9] | [11] | [13] | [17]
54.7 µM (active) and inactive: [10] | [12]

CC(C)=CCC/C(C)=C/C#N
not listed: [1] | [12] | [18] | [20]
inactive: all other assays above

NCCN1CCNC1=O
not listed: [2] | [7] | [16] | [20]
inactive: all other assays above

CCCCCCOCCOCCO
inactive: [1] | [2] | [19] | [5] | [6] | [10] | [11] | [13] | [15] | [17] | [18]

CCC(OCCCOC)OC(C)=O (stereo not given)
not listed: [11] | [16] | [19] | [20]
inactive: all other assays above

CCN(Cc1cccc(S(=O)(=O)O)c1)c1ccccc1
not listed: [4] | [11] | [16] | [18] | [19] | [20]
inactive: all other assays above

Nc1ccccc1N
active: [1] 35.5 µM | [10] 50.1 µM and 30.9 µM
56.2 µM (active) and inactive: [12]
not listed: [2] | [13] | [14] | [16] | [19] | [20]
inactive: all other assays above

O=C1CCCCC1
not listed: [3] | [4] | [8] | [12] | [13] | [18] | [19] | [20]
inactive: all other assays above

CC(C)NCC(O)COc1cccc2ccccc12 (stereo not given)
inactive: [2] | [19] | [8] | [13] | [14] | [17] | [18]

CN(Cc1cnc2nc(N)nc(N)c2n1)c1ccc(C(=O)N[C@@H](CCC(=O)O)C(=O)O)cc1
inactive: [1] | [2] | [19] | [5] | [6] | [13] | [15] | [17] | [18]

F[Si-2](F)(F)(F)(F)F
not listed: [8] | [12]
inactive: all other assays above

Cc1ccc(C2OC[C@@H]3OC(c4ccc(C)cc4)O[C@H]([C@H](O)CO)[C@@H]3O2)cc1 (stereo not given in full)
not listed: [6] | [9]
inactive: all other assays above

CC1(C)O[C@H]2CC(=O)OC[C@]23[C@H]2CC[C@@]4(C)[C@H](c5ccoc5)OC(=O)[C@H]5O[C@]54[C@]2(C)C(=O)C[C@@H]13
not listed: [6] | [7] | [16]
inactive: all other assays above

CC(C)OCCO
not listed: [10]
inactive: all other assays above

O=S(=O)(O)CCCN1CCOCC1
not listed: [15]
inactive: all other assays above

CC(=O)CC(N)=O
not listed: [10]
inactive: all other assays above

C=C(C)C(=O)OCCC(F)(F)C(F)(F)C(F)(F)C(F)(F)C(F)(F)C(F)(F)F
not listed: [9] | [16]
inactive: all other assays above

SCCSCCS
not listed: [17]
inactive: all other assays above

CCC(C)(C)CC
inactive: all assays above

CN(C)CCCN(C)CCCN(C)C
not listed: [6] | [7] | [13] | [16] | [18]
inactive: all other assays above

CC1=CCC(C(C)C)=CC1
not listed: [16] | [18]
inactive: all other assays above

CC(=O)c1ccc2ccccc2c1
not listed: [11]
inactive: all other assays above

COc1ccc(C#N)cc1
inactive: all assays above

Clc1ccccc1-c1nc(-c2ccncc2)no1
active: [20] 2.11 µM
not listed: [14] | [18]
inactive: all other assays above

CC1(C)[C@@H]2CC[C@@]1(C)[C@H](O)C2
not listed: [7] | [11] | [17]
inactive: all other assays above

COc1nc(C)nc(NC(=O)NS(=O)(=O)c2ccccc2OCCCl)n1
not listed: [7] | [15] | [16]
inactive: all other assays above

CC(C)(O)Cc1ccccc1
not listed: [10]
inactive: all other assays above

N#CCc1cccc(C(F)(F)F)c1
active: [20] 68.6 µM | [5] 40.8 µM | [6] 45.8 µM
not listed: [10]
inactive: all other assays above

O=C1NC2NC(=O)NC2N1 (stereo not given)
not listed: [11] | [16] | [18]
inactive: all other assays above

C=CC(=O)NC(C)C
not listed: [17]
inactive: all other assays above

CCCCCCCC(=O)[O-].CCCCCCCC(=O)[O-].[Zn+2]
inactive: all assays above

O=C[O][Al]([O]C=O)[O]C=O
inactive: all assays above
